CYP2C19 activ – human CYP2C19 activators, primary screen, biochemical, luminescence. recombinant CYP2C19, luciferin-H EGE luminescence; hits give high values; 0 = fully inhibited enzyme, 1 = untreated enzyme. activation factor at 5 µM. 96,000 tested, under 10 active. AID 1025, 2008;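 active = activation factor of at least 2 at 5 µM in the primary screen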;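 note: 0 = wells with 2.5 mM tranylcypromine and 1 = vehicle-only wells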
CYP2C9 act – human CYP2C9 activators, primary screen, biochemical, luminescence; recombinant CYP2C9, luciferin-H conversion; hits give high values; factor 1 = untreated enzyme, 0 = blocked; activation factor at 5 µM; 96,000 tested, 1.4% active; AID 1024, 2008;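 active = activation factor of 2 or more for CYP2C9 at a 5 µM dose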;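 note: 0 = sulfaphenazole-blocked wells and 1 = vehicle-only wells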
Target sequence (P11712 whole entry, looked up): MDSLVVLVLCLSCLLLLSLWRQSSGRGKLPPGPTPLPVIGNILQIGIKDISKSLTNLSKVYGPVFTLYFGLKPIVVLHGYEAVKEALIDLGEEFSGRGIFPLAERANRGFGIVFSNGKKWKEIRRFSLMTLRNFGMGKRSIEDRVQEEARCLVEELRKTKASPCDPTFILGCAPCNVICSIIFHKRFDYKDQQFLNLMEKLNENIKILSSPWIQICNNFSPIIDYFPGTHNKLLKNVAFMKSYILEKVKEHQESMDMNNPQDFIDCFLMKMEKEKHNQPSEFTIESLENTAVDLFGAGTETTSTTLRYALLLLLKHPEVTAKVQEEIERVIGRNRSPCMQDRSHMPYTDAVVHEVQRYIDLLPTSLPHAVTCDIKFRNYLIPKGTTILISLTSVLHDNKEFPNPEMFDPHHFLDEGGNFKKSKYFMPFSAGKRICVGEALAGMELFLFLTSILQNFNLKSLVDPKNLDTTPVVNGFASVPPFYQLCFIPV
sEH inh – soluble epoxide hydrolase inhibitors, primary screen, biochemical, human sEH. recombinant human sEH enzymatic activity assay. inhibition, % at 2 µM. 91,000 tested, 0.34% active. AID 707, 2007; in the data active = inhibition above about 80%
CYP2C19 inhib – blockers of cytochrome P450 2C19 activity – biochemical, luminescence, ADME assay, primary screen; 96,000 tested, 21% active; inhibition, % at 5 µM; CYP2C19 Supersomes, luciferin-H EGE luminescence, 30 min; AID 778, 2007;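 active = CYP2C19 inhibition above a set limit at 5 µM in the primary screen, cut at about 50% in these data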;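 note: plate controls were negative control wells for no effect and 2.5 mM tranylcypromine positive control for full effect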
CYP2C9 inh – blockers of cytochrome P450 2C9 activity – biochemical, luminescence, ADME assay, primary screen. CYP2C9 Supersomes, luciferin-H conversion. AID 777, 2007. inhibition, % at 5 µM. 96,000 tested, 20% active. P11712;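 active = blocking of liver enzyme CYP2C9 beyond about 50% at 5 µM, limit read from the data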
sEH act – soluble epoxide hydrolase activators, primary screen, biochemical, human sEH | activation, % at 2 µM | Bifunctional epoxide hydrolase 2 (Homo sapiens), P34913 | AID 717, 2007 | purified human sEH enzymatic activity, activator screen | 91,000 tested, 0.04% active; in the data active = activation above about 37%
* = called active by the depositor; x = no result shown. Only some compounds are listed: those with a hit (about 27% of all), similar ones and a draw of the others.

SMILES	CYP2C19 activ	CYP2C9 act	sEH inh	CYP2C19 inhib	CYP2C9 inh	sEH act
Cc1ccc(Nc2ncc3c(n2)CC(c2ccco2)CC3=O)c(C)c1 (centres undefined)	0.7	0.3	-11	34	67*	10
Cc1nc([N+](=O)[O-])c(Br)n1CC(=O)c1ccccc1	0.5	0.8	-12	51*	17	9
COC(=O)c1ccc(NC(=O)Cn2nc(SC)n(N)c2=S)cc1	0.8	0.9	x	23	8	x
Cc1nccc2[nH]c(=O)c(C(=O)NCCCN(C)C3CCCCC3)cc12	1	1	x	1	-2	x
O=C(Cn1cc([N+](=O)[O-])cn1)Nc1ccn(Cc2c(F)c(F)c(F)c(F)c2F)n1	0.7	0.7	-4	30	26	6
COc1ccc(C)cc1C(=O)C1CC(C(=O)O)C(C)(C)C1C (centres undefined)	0.9	0.8	-17	5	21	21
Cc1cc(N2CCC(C)CC2)c(F)cc1[N+](=O)[O-]	0.7	0.9	4	31	12	-4
O=C(CSc1ncn[nH]1)Nc1nc(-c2ccccc2)cs1	0.4	0.7	-1	64*	32	4
COc1cc(OC)c(N2CC34C=CC(O3)C(C(=O)O)C4C2=O)cc1Cl (centres undefined)	1	1.1	-11	-4	-7	13
O=C(/C=C/c1ccccc1)Nn1cnnc1	0.5	0.5	7	53*	54*	-5
COc1ccccc1OCCCn1c(C)c(C#N)c2ccccc21	0.7	0.2	-2	29	78*	-1
O=C(COC(=O)Cc1cccs1)Nc1ccccc1	0.3	0.7	-2	69*	29	0
O=C1CC(=C2c3ccccc3-c3ccccc32)C(=O)N1CCN1CCN(c2ccccc2)CC1	x	x	12	x	x	-10
CCOc1ccc(NC(=O)NCC2CCN(c3ccc(OC)cc3)C2)cc1 (centres undefined)	0.8	0.8	88*	16	24	-88
O=C(CCSc1ccccc1)Nc1nccs1	0.4	0.6	7	62*	37	-9
Fc1ccccc1CSc1nnc(Cn2cnc3ccccc32)n1-c1ccccc1	0.2	0.7	6	83*	32	-2
CC1CCCCN1C(=O)CN1C(=O)CN(C)C(=O)c2ccccc21 (centres undefined)	0.8	0.9	2	17	13	-1
COc1ccccc1-c1nnc(SCC(=O)N2CCC(C)CC2)o1	0.2	3.9*	-2	76*	-291	4
O=C1C(Cl)=C(NCC2CCCO2)C(=O)N1c1cccc(Cl)c1Cl (centres undefined)	0.2	0.5	2	82*	46	-2
O=C(CSc1nnc(-c2cccs2)n1-c1ccccc1)NCc1ccc2c(c1)OCO2	0.3	0.1	10	68*	92*	-11
COc1ccc(-c2cc(C(=O)Nc3c(C)nn(Cc4ccccc4Cl)c3C)no2)cc1OC	0.8	0.4	x	15	63*	x
COc1ccccc1OCC(=O)Nc1nc(-c2ccc(S(=O)(=O)N3CCOCC3)cc2)cs1	x	x	7	x	x	-6
Cn1c2ccccc2c2c(C(=O)NCC3CCCO3)cn(C3CCCC3)c(=O)c21 (centres undefined)	0.7	0.6	18	30	40	-16
O=C(c1ccccn1)N(Cc1ccco1)C1(C(=O)NC2CCCC2)CCCCC1	1.1	0.9	-2	-5	10	-1
COc1ccc(S(=O)(=O)N2Cc3ccccc3CC2C(=O)N2CCOCC2)cc1OC (centres undefined)	1.1	1	x	-6	3	x
SMILES	CYP2C19 activ	CYP2C9 act	sEH inh	CYP2C19 inhib	CYP2C9 inh	sEH act
Cn1c(C(C#N)C2=C(Cl)C(=O)N(c3ccccc3)C2=O)nc2ccccc21 (centres undefined)	0.2	0.1	x	78*	92*	x
CN(C)C(=O)N1CCC(C(=O)NCc2ccccc2)CC1	1	0.9	x	0	6	x
O=C(CCCSc1nnnn1-c1ccccc1)c1ccc(F)cc1	0.4	1.6	-4	59*	-60	7
COc1cc(C(O)P(=O)(OCC(C)C)OCC(C)C)cc(OC)c1OC (centres undefined)	0.8	0.9	-2	23	13	6
CCn1c(SCC(=O)NC2CCCCC2C)nnc1-c1ccc(OC)cc1 (centres undefined)	0.3	0.3	12	71*	68*	-13
O=C1C=C(NCc2ccco2)C2(CCCCC2)O1	0.9	0.9	3	8	7	-3
CCOC(=O)c1c(C)n(CC(O)c2ccccc2)c2ccc(O)cc12 (centres undefined)	0.4	0.4	-16	64*	60*	13
CCOC(=O)c1c(NC(=O)c2cccs2)sc(C(=O)N(C)C)c1C	0.4	0.2	8	58*	77*	-10
Cc1ccc(NC(=O)C2CCCN2S(=O)(=O)c2ccc3c(c2)CCC(=O)N3)cc1Cl (centres undefined)	0.4	0.1	x	60*	89*	x
CCOC(=O)CSc1nnc(-c2ccccc2NC(=O)c2ccccc2)o1	1.1	0.9	x	-12	12	x
Cc1cc(Cl)ccc1N=c1ssnc1Cl	1.1	0.8	6	-7	21	-7
C=CCNC(=O)C(C#N)c1nc2ccccc2nc1N1CCN(Cc2ccccc2)CC1 (centres undefined)	1	0.9	10	4	9	-9
COc1ccc(CC(=O)Nc2cccc(/C(C)=N/NC(=O)c3cccc([N+](=O)[O-])c3)c2)cc1	1	0.6	18	1	38	-16
CCOC(=O)C1CCN(Cc2nc3ccc(Cl)cc3n2CCO)CC1	0.7	0.9	x	26	6	x
Cc1ccc(Sc2nc(-c3ccccc3)ccc2C#N)cc1	1	0.8	-9	-1	19	10
CCCC(=O)NC(=S)Nc1ccc(NC(=O)c2cccs2)cc1	0.5	0.2	14	52*	85*	-12
Cc1ccc(-n2c(=O)c3c4c(sc3n3c(C)nnc23)COC(C(C)C)C4)cc1 (centres undefined)	x	x	10	x	x	-10
CCCn1c(=O)c2c(C(=O)OCC)cc(-c3ccco3)nc2n(CCC)c1=O	0.7	0.4	-10	30	61*	11
COc1cc(-c2csc(C)n2)ccc1O	0.9	1.1	-3	6	-13	4
COC(=O)CCC(=O)c1oc2ccccc2c1N	0.2	0.7	-8	84*	35	10
CSc1ccccc1C(=O)Nc1cccc(N(C)S(C)(=O)=O)c1	0.7	0.7	4	27	34	-2
CC(NC(=O)c1cccnc1)c1ccc2c(c1)OCO2 (centres undefined)	0.6	0.9	-5	41	13	9
O=C(Nc1ccc(Cl)cc1)OCCn1nnnc1C(c1ccccc1Cl)N1CCOCC1 (centres undefined)	0.5	0.5	3	46	54*	-2

Source: PubChem BioAssay
